In PubChem BioAssay AID647 (Vanderbilt High Throughput Screening Facility, 2007):
In all, about 2,200 compounds went through this assay and about 1,400 (64%) were called active.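 How the source made its calls: active means luminescence in either replicate above plate mean of wells with a partly effective reference agonist dose plus 3 SD; inactive means the rest.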 So high a share suggests a set chosen from earlier hits. The entries come from a sample that favours actives as a whole.

Experiment: effects on beta-adrenoceptor cAMP reporter signal – cell-based, secondary assay 2, luminescence, counter-screen for D1 allosteric modulator project, confirmation (AID 647);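 further: isoproterenol raises cAMP through native beta-adrenoceptor Gs so signal bypasses D1; raw luminescence counts from the Envision reader with one value per duplicate well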
Settings: HEK293 D1 CRE-luciferase, isoproterenol EC30 counter-screen; at 10 µM; active compounds read high

Row | SMILES | luminescence
1 | CCC(=NCc1ccco1)c1c(O)n(Cc2ccccc2)c(=O)[nH]c1=O | 3640 (active)
